Here are results for 79 compounds from PubChem BioAssay AID651800 (The Scripps Research Institute Molecular Screening Center, 2012).

Screen size: about 360,000 compounds; about 1,300 (0.36%) were called active. Rule as the data show it: active = inhibition above about 19%; inactive = the rest. For the sample, actives were picked, then their nearest neighbours and some compounds at random.

This assay deals with T-cell receptor (TCR). In words: inhibitors of human TCR-CD3 interaction, primary screen, biochemical, fluorescence, TAMRA-labeled TCR probe (AID 651800).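 Also: recombinant mutant TCR 2C K166C tagged with TAMRA read by polarization; 0% = receptor in buffer alone and 100% = receptor with positive control.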 The following applies: at 9.4 µM, active compounds read high.
As a reminder, the inhibition is the change of the read-out against control, counted positive when it falls. As to `COc1ccccc1C(CNC(=O)c1ccc(C)c(S(=O)(=O)N2CCCCC2)c1)N(C)C` (centres undefined), the inhibition was -9.01% (inactive).
To `CCOCC(=O)NCc1ccc2c(c1)cc(C)n2C` belongs 28.4% (active).
Then `O=C(NCC1CCCO1)C(C(=O)c1ccccc1)n1cc(Cl)ccc1=O` (centres undefined), with 4.24% (inactive); and `COc1ccc(C2=CN(Cc3ccccc3)C(c3ccc(OC)cc3)CC2=O)cc1` (centres undefined), with -0.11% (inactive); and `CC(C)(C)C(c1nc2ccccc2[nH]1)n1c(Cc2csc3ccccc23)nc2ccccc21` (centres undefined), with 5.18% (inactive).
Then `Cc1c(CC(=O)N2CCN(C(=O)C3COc4ccccc4O3)CC2)c(=O)oc2c(O)c(O)ccc12` (centres undefined), with 82.2% (active); and `CC(C)(C)c1ccc(S(=O)(=O)NCC2CCN(C(=O)C(=O)c3cc4ccccc4o3)CC2)cc1`, with -7.28% (inactive).
`CC(=O)N/N=C(\C)c1ccc(Br)cc1Br`: the inhibition is 2.37% (inactive).
Consider `O=C(Cn1cnc2ccccc21)N/N=C/c1ccco1`, for which the inhibition was 3.99% (inactive).
Then `CN(C)c1ccc(/C=N/NC(=O)C(O)c2ccc(Br)cc2)cc1` (centres undefined), with 4.89% (inactive); and `O=c1ccc2c(-c3ccccc3S(=O)(=O)O)c3ccc(O)c(O)c3oc-2c1O`, with 33.4% (active).
To `O=C(/C=C/c1cn(-c2ccccc2)nc1-c1ccc2c(c1)OCCO2)NCCCN1CCOCC1` belongs -3.23% (inactive); to `COc1cccc2c1C(=O)c1c(O)c3c(c(O)c1C2=O)CC(O)(C(C)=NNC(=O)c1ccc(Cl)c(Cl)c1)CC3OC1CC(N)C(O)C(C)O1` (centres undefined), 158% (active); to `Cc1ccc(CCC(=O)Nc2ncc(Cc3cc(Cl)ccc3Cl)s2)o1`, -1.49% (inactive).
To `CCN(CC)CCCC(C)n1c2nc(=O)[nH]c(=O)c-2nc2cc(Cl)ccc21` (centres undefined) belongs 54.6% (active); to `COC(=O)C1=C(C)N(Cc2ccccc2C(F)(F)F)C(=NCc2ccc(OC)cc2)NC1c1cccc(C(F)(F)F)c1` (centres undefined), 6.08% (inactive); to `Nc1nc(CC(=O)CSc2ccc(Cl)cc2)nc(Nc2ccc(F)cc2)n1`, 4.84% (inactive).
For the compound `CN1CCCc2nc(-c3ccccc3)ccc21`, the inhibition is 3.5% (inactive).
With `O=C(c1cc(-c2ccco2)nc2ccccc12)N(Cc1nnc(-c2ccc(Cl)cc2)o1)C1CC1`, the inhibition is -2.45% (inactive).
Then `C/C=C/C=C/C(=O)O`, with 27.1% (active); and `Cc1ccc(-c2nn(-c3ccccc3)cc2C(=O)Nc2cccc(S(=O)(=O)N3CCOCC3)c2)cc1`, with 2.85% (inactive); and `C=CC1=CCN(S(=O)(=O)C(C)(C)C)[C@@H]1CCO`, with 5.24% (inactive).
Then `Cc1ccc(NC(=O)C(=O)NCc2ccc(/C=N/NC(=O)c3c(C)nc4cc(C)ccn34)o2)cc1`, with 5.69% (inactive).
Then `O=S1(=O)c2c(cccc2N2CCCCC2)O[C@H](COCc2ccccc2)CN1C1CC1`, with 2.48% (inactive); and `CC12CCC(C(=O)N(NC(=O)c3ccccc3O)C1=O)C2(C)C` (centres undefined), with 33.6% (active).
For `COc1ccc(S(=O)(=O)Nc2ccc3c(c2)C(=O)N([C@H](C)CO)C[C@H](C)[C@@H](CN(C)C)OCCCC[C@H](C)O3)cc1`, the inhibition was -1.68% (inactive).
In the case of `C=CCN=C1NC(c2cccc(C(F)(F)F)c2)C(C(=O)OC)=C(C)N1C` (centres undefined), the inhibition was -6.24% (inactive).
Turning to `COc1ccc(/C(=N\O)c2nccc3cc(OC)c(OC)cc23)cc1OC`, the inhibition is 37.5% (active).
To `CCOC(=O)c1c(N)c(C#N)nn1-c1ccccc1C(=O)OC` belongs -3.5% (inactive); to `COC(=O)C(C(=O)OC)c1ccccc1NS(=O)(=O)c1cccc2ccccc12`, 6.59% (inactive).
To `CCCCNc1cccc2c1S(=O)(=O)N[C@@H](C)CO2` belongs 2.35% (inactive).
Then `CN(C)c1ccc(N/C=C/C(=O)C(F)(F)F)cc1`, with 20.8% (active); and `CCN1C(=O)N[C@@H]2C[C@H](C(=O)N3CCCC3)[C@H](C)[C@H](c3ccccc3)C[C@@H]21`, with 2.71% (inactive).
Turning to `O=C(N/N=C/c1ccco1)c1ccc(C(=O)N/N=C/c2ccco2)o1`, the inhibition was 21.8% (active).
Then `CN(C)C(=O)N1CCN(C(=O)[C@@H](Cc2ccccc2)NC(=O)[C@H]2O[C@@H](n3ccc(N)nc3=O)[C@H](O)[C@@H]2O)CC1`, with -1.88% (inactive); and `COC(=O)c1c(-c2ccc(OC)cc2)c2c(c3c4cc(OC)ccc4n(S(=O)(=O)c4ccc(F)cc4)c13)C(=O)N(C)C2`, with -4.92% (inactive); and `O=S1(=O)c2c(cccc2N2CCCC2)O[C@H](COCc2ccccc2)CN1C1CC1`, with 19.3% (active).
Then `CC(=O)N(C)c1ccc(NC(=O)Nc2cccc3ccccc23)cc1`, with -3.94% (inactive); and `COC(=O)C1=C(C)NC(=S)NC1c1ccc(OC)cc1` (centres undefined), with 0.64% (inactive); and `CCCCCCCCN1C(=O)[C@@H](CC(=O)NCCCC)C[C@@]2(C(=O)OC)C1=C[C@H](C(C)(C)C)O[C@@H]2C`, with 4.32% (inactive).
Then `CCN(CC(=O)Nc1ccc2c(c1)OCO2)S(=O)(=O)c1ccccc1`, with -7.59% (inactive); and `CN(C)CCNC(=O)Cc1ccc([N+](=O)[O-])cc1`, with 6.84% (inactive); and `Nc1ncnc2c1ncn2C1OC(CO)CC1O` (centres undefined), with -7.35% (inactive).
On to `COC(=O)[C@]12C[C@H](CC(=O)NCc3ccc(OC)c(OC)c3)C(=O)N(Cc3ccccc3)C1=C[C@H](C(C)C)O[C@@H]2C1CC1`, for which the inhibition is 1.22% (inactive).
Then `C[C@H]1[C@H](c2ccccc2)Oc2cc(Br)ccc2S(=O)(=O)N1Cc1cccc(F)c1`, with 2.14% (inactive).
`C[C@@H](CN1C2=NC[C@@H](Cc3ccccc3)N2C[C@H]1Cc1ccc(O)cc1)NC(=O)CCC1CCCCC1`: the inhibition is -8.44% (inactive).
In the case of `O=C(Nc1ccccc1)c1ccccc1Br`, the inhibition was -6.01% (inactive).
Consider `Cc1ccc(S(=O)(=O)NCCC(=O)NNC(=O)C2COc3ccccc3O2)cc1` (centres undefined), for which the inhibition is -2.9% (inactive).
As to `Cc1ccc(Cc2cnc(N)s2)o1`, the inhibition is 20.7% (active).
To `Cc1ccc2nc(-c3ccc(CN4CCC(n5cc(-c6ccccc6)[nH]c5=O)CC4)cc3)c(-c3ccccc3)nc2c1` belongs 5.23% (inactive); to `CCN(CC)c1ccc(C(=O)N/N=C(\C)c2cccc(OC)c2)cc1`, 6.48% (inactive).
On to `COc1ccc(N2CCN(C(=O)COc3ccc4c(C)cc(=O)oc4c3)CC2)cc1`, for which the inhibition is 4.22% (inactive).
Consider `CC(=O)C1=C(C)N(Cc2ccc(Cl)cc2)C(=S)NC1c1ccc(F)cc1` (centres undefined), for which the inhibition was 3.88% (inactive).
To `Cc1ccccc1C(=O)NNC(=O)CN1C(=O)c2ccccc2C1=O` belongs -5.72% (inactive); to `CC(C)CC1NC(=O)c2cc(Cl)ccc2-n2c1nc1ccccc1c2=O` (centres undefined), 3.77% (inactive).
Regarding `CN(NC(=O)c1ccccc1F)c1nc(C(F)(F)F)nc2ccccc12`, the inhibition was 27.9% (active).
To `CCOC(=O)c1ccc(NC(=O)CNC(=O)c2ccco2)cc1` belongs -5.65% (inactive).
Then `CC(=O)c1ccc(S(=O)(=O)NCC2CCN(C(=O)C(=O)c3cccs3)CC2)cc1`, with -11.4% (inactive); and `NS(=O)(=O)c1ccc(NC(=O)COC(=O)c2c3c(nc4ccccc24)/C(=C\c2ccc4c(c2)OCO4)CCC3)cc1`, with 50.3% (active); and `COc1ccc(C(=O)NCCSc2ccccc2C)cc1`, with -0.19% (inactive).
In the case of `CCOC(=O)C1CSCCS(=O)(=O)N1Cc1ccc(Cl)cc1` (centres undefined), the inhibition was -6.78% (inactive).
To `CN1C(=O)C(Br)(Br)CC1c1cccnc1` (centres undefined) belongs -8.3% (inactive); to `COc1ccccc1C(=O)c1ccccc1C(=O)c1ccccc1`, -2.38% (inactive); to `CC(c1ccccc1)n1c(NCCCn2ccnc2)nc2c1c(=O)[nH]c(=O)n2C` (centres undefined), 5.62% (inactive).
Regarding `Cc1cc2ccccc2n1CCNC(=O)COc1ccc2ccccc2c1`, the inhibition is 60.3% (active).
For the compound `COC(=O)c1ccc(CN2C(=O)[C@]3(OCCC=C[C@H]3C)c3c(Br)cccc32)cc1`, the inhibition is -2.86% (inactive).
To `CNS(=O)(=O)c1ccc2c(c1)[nH]c(=S)n2C` belongs 45.4% (active).
To `O=C(NNC(=S)Nc1ccc(Br)cc1Cl)c1ccco1` belongs 0.36% (inactive); to `C[C@H]1CN([C@@H](C)CO)C(=O)CCCn2nncc2CO[C@@H]1CN(C)C(=O)Nc1ccc(N2CCN(C)CC2)cc1`, 3.36% (inactive).
To `COc1ccc(/C(N)=N/OC(=O)CCCc2ccccc2)cc1` belongs 3.62% (inactive).
For the compound `Brc1ccc(COCCc2cn(Cc3ccccc3)c3ccccc23)cc1`, the inhibition was -0.9% (inactive).
Then `COc1cccc(CC(=O)N2CCN(C(=O)C(=O)c3cccc(C(F)(F)F)c3)CC2)c1`, with 0.68% (inactive).
Then `CC(=N\NC(=O)c1cc(Br)ccc1O)/C(=N/O)C(=O)Nc1ccccc1`, with 35.2% (active).
Then `CCOC(=O)/C=C/c1ccccc1O`, with 0.35% (inactive); and `O=C1CCCCC1C(=O)c1ccccc1` (centres undefined), with -0.19% (inactive).
On to `O=C(CCN1C(=O)c2ccccc2C1=O)NNC(=O)c1ccc(Cl)cc1Cl`, for which the inhibition was -3.56% (inactive).
For `COc1ccc(C(=O)NNc2cc(C)nc(NNC(=O)c3ccc(OC)cc3)n2)cc1`, the inhibition is 19.4% (active).
Then `COCc1[nH]nc2c1C(c1ccccc1)N(c1ccccc1)C2=O` (centres undefined), with 5.26% (inactive); and `COc1ccc(NC(=O)N(C)C[C@@H]2OCCCC[C@@H](C)Oc3ccc(NC(=O)NC4CCCCC4)cc3C(=O)N([C@H](C)CO)C[C@@H]2C)cc1`, with 4.84% (inactive).
